One sequence from PMC7862700, “An all-to-all approach to the identification of sequence-specific readers for epigenetic DNA modifications on cytosine” can be followed below.

Experiment in all cases: DAPPL (digital affinity profiling via proximity ligation, sequencing); 10 mM Tris-HCl pH 7.5, 50 mM NaCl, 1 mM DTT, 4% glycerol, room temperature, 30 min; GST-TFs on glutathione beads, 16-mer random dsDNA library, 0.1% formaldehyde crosslink after washing; high values mean tight binding
For one experiment, the target named is T1, FLI1 (Homo sapiens, UniProt Q01543 1-452).
T1 sequence: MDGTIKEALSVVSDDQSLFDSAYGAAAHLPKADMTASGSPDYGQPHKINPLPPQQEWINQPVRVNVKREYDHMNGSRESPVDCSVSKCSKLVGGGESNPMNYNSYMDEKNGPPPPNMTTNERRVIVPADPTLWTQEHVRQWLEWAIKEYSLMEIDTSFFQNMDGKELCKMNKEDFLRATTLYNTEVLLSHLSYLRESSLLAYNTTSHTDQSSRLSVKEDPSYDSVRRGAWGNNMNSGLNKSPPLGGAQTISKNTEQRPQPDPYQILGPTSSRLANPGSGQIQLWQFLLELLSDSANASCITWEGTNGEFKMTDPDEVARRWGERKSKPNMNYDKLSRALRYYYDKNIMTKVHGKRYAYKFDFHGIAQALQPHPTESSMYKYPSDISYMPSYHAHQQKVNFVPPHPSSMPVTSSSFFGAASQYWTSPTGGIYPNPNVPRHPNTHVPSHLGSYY
The note with it: protein: recombinant; tags: N-terminal GST; dsDNA, one strand shown. Put shortly: (§1)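 Pools were built from human transcription factors expressed in yeast as GST fusions, captured on glutathione beads and DNA-barcoded, along with a tag-only sample. Incubation with 200 nmole of a 16-mer random double-stranded DNA library lasted 30 min at room temperature in Tris/NaCl/DTT/glycerol buffer, and was followed by washing, 0.1% formaldehyde crosslinking, proximity ligation, PCR amplification and Illumina NextSeq500 sequencing. Binding signal is the quotient of each hexamer's read frequency for a factor and its frequency for the tag-only sample.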

The next experiment addresses T2, ELK1 (Homo sapiens, UniProt P19419 1-428).
T2 sequence: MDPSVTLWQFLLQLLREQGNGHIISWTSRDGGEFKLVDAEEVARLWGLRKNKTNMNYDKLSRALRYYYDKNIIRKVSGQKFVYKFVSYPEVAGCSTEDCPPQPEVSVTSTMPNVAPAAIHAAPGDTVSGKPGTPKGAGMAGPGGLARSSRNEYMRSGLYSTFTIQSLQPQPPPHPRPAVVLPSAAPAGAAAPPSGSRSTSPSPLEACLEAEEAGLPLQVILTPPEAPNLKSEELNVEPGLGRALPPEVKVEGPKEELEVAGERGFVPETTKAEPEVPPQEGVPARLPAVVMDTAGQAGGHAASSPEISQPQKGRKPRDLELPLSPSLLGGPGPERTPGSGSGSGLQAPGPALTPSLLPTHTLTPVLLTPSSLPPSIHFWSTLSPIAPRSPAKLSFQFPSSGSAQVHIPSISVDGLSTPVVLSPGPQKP
As to conditions: protein: recombinant; tags: N-terminal GST; dsDNA, one strand shown. Put shortly: as §1

In another experiment the target is T3, GABPA (Homo sapiens, UniProt Q06546 1-454).
T3 sequence: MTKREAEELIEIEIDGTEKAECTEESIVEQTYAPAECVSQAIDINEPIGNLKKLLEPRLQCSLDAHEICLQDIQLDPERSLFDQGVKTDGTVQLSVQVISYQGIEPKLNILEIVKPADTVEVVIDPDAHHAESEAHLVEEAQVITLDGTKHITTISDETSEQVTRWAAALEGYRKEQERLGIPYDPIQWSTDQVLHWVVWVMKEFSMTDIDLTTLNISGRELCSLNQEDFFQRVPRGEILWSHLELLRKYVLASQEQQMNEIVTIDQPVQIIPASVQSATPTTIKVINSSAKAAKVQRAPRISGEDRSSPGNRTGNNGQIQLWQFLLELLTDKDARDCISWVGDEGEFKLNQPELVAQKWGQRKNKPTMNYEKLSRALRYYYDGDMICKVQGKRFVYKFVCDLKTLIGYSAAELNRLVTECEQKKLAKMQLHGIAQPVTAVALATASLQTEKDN
The note with it: protein: recombinant; tags: N-terminal GST; dsDNA, one strand shown. Summed up: as §1

A further experiment concerns the target T4, ERG (Homo sapiens, UniProt P11308 1-479).
T4 sequence: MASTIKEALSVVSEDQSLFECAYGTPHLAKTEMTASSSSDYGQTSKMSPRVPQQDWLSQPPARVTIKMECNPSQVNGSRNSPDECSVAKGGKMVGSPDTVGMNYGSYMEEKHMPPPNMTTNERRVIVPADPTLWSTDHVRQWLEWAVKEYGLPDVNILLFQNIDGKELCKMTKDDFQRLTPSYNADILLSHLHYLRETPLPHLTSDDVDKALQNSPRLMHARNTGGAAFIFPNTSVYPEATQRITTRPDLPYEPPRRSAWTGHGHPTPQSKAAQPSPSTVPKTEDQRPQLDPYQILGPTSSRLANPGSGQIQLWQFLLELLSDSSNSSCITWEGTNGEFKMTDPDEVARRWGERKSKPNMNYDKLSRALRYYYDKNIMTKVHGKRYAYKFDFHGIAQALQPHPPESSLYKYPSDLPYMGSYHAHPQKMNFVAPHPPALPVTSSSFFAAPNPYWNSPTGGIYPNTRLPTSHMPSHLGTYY
As to conditions: protein: recombinant; tags: N-terminal GST; dsDNA, one strand shown. Summed up:
as §1

A further experiment deals with ELF1 (Homo sapiens, UniProt P32519 1-619). As to conditions: protein: recombinant; tags: N-terminal GST; dsDNA, one strand shown. Summed up:
as §1

The target of a further experiment is T5, EHF (Homo sapiens, UniProt Q9NZC4 1-300).
T5 sequence: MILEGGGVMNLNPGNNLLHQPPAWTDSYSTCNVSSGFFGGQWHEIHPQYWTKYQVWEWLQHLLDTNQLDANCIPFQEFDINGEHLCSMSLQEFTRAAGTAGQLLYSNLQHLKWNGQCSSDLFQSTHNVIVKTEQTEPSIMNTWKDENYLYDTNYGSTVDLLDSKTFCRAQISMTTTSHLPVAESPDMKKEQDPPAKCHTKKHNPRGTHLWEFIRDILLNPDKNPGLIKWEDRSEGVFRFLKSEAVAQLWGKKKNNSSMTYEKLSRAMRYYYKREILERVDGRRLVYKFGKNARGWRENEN
The note with it: protein: recombinant; tags: N-terminal GST; dsDNA, one strand shown. Put shortly: as §1

In another experiment the target is SPI1 (Homo sapiens, UniProt P17947 1-270). As to conditions: protein: recombinant; tags: N-terminal GST; dsDNA, one strand shown. Put shortly: as §1
For the next experiment, the target named is SPIB (Homo sapiens, UniProt Q01892 1-262). As to conditions: protein: recombinant; tags: N-terminal GST; dsDNA, one strand shown. Put shortly:
as §1

The target in a further experiment is T6, ELK3 (Homo sapiens, UniProt P41970 1-407).
T6 sequence: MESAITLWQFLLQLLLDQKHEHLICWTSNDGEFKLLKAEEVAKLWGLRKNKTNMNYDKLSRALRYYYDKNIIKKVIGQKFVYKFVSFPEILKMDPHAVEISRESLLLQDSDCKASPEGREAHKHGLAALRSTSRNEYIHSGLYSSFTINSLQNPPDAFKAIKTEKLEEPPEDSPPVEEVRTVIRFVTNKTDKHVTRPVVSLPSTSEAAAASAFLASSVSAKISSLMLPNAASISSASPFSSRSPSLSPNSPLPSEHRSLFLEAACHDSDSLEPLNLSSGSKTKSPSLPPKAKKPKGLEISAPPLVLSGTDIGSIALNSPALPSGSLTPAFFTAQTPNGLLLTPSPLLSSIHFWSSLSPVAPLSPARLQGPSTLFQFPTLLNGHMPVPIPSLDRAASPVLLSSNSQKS
As to conditions: protein: recombinant; tags: N-terminal GST; dsDNA, one strand shown. Put shortly: as §1

The target in the next experiment is T7, FEV (Homo sapiens, UniProt Q99581 1-238).
T7 sequence: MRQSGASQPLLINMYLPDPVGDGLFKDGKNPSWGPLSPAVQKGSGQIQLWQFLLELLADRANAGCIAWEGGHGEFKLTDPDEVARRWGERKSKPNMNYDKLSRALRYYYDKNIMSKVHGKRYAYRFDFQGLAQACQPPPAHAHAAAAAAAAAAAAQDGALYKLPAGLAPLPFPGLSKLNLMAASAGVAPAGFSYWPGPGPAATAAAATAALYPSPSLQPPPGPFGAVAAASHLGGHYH
The note with it: protein: recombinant; tags: N-terminal GST; dsDNA, one strand shown. Put shortly:
as §1

A further experiment addresses ETV5 (Homo sapiens, UniProt P41161 1-510). The note with it: protein: recombinant; tags: N-terminal GST; dsDNA, one strand shown. Put shortly:
as §1

The target in a further experiment is HSF1 (Homo sapiens, UniProt Q00613 1-529). As to conditions: protein: recombinant; tags: N-terminal GST; chain copies: 3; dsDNA, one strand shown. Put shortly:
as §1

In a further experiment the target is T8, SPIC (Homo sapiens, UniProt Q8N5J4 1-248).
T8 sequence: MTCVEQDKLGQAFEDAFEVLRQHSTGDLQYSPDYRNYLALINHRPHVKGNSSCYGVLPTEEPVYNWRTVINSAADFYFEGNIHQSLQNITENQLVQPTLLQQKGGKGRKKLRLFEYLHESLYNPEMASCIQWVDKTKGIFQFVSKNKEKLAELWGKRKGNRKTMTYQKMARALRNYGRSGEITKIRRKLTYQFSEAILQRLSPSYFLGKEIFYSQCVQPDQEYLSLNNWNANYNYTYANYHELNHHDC
The note with it: protein: recombinant; tags: N-terminal GST; dsDNA, one strand shown. Put shortly:
as §1

The target of another experiment is ELF4 (Homo sapiens, UniProt Q99607 1-663). The note with it: protein: recombinant; tags: N-terminal GST; dsDNA, one strand shown. Put shortly: as §1
For a further experiment, the target named is T9, ELK4 (Homo sapiens, UniProt P28324-2 1-405).
T9 sequence: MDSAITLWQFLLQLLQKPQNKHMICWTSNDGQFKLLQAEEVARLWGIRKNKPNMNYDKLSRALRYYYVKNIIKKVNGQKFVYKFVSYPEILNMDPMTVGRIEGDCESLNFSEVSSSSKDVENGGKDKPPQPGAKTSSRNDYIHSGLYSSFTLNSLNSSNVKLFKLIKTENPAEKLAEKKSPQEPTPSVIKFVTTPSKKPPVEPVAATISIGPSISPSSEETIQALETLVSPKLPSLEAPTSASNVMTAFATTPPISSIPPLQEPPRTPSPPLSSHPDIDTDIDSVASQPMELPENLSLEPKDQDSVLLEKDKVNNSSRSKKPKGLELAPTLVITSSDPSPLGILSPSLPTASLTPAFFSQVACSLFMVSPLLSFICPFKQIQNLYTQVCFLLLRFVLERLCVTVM
As to conditions: protein: recombinant; tags: N-terminal GST; dsDNA, one strand shown. Summed up: as §1

For another experiment, the target named is T10, ETV2 (Homo sapiens, UniProt O00321 1-342).
T10 sequence: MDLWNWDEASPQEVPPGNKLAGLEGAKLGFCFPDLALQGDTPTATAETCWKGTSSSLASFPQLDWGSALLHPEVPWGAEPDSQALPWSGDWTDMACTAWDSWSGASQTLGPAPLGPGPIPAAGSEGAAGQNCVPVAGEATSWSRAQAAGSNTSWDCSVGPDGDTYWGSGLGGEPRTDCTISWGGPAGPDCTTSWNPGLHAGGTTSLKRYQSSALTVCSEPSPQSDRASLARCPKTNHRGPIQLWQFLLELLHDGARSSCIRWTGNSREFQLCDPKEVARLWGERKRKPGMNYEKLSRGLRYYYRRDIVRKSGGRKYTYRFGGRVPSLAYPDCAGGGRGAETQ
As to conditions: protein: recombinant; tags: N-terminal GST; dsDNA, one strand shown. Put shortly:
as §1

Another experiment concerns the target T11, ELF3 (Homo sapiens, UniProt P78545 1-371).
T11 sequence: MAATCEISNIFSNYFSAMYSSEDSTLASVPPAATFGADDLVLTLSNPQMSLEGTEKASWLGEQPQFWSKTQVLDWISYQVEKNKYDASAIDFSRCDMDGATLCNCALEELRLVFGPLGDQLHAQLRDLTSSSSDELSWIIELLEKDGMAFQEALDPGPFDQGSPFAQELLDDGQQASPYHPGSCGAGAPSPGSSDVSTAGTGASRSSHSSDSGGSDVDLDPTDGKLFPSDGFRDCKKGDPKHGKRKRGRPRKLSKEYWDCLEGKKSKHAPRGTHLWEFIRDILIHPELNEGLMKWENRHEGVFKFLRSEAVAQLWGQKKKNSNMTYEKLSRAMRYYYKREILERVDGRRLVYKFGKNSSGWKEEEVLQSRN
As to conditions: protein: recombinant; tags: N-terminal GST; dsDNA, one strand shown. Put shortly: as §1

The next experiment has as its target CRX (Homo sapiens, UniProt O43186 1-299). As to conditions: protein: recombinant; tags: N-terminal GST; dsDNA, one strand shown. Put shortly: as §1
The next experiment has as its target ETV1 (Homo sapiens, UniProt P50549 1-477). As to conditions: protein: recombinant; tags: N-terminal GST; dsDNA, one strand shown. Summed up: as §1

Sequence of ETV5 (P41161 whole entry): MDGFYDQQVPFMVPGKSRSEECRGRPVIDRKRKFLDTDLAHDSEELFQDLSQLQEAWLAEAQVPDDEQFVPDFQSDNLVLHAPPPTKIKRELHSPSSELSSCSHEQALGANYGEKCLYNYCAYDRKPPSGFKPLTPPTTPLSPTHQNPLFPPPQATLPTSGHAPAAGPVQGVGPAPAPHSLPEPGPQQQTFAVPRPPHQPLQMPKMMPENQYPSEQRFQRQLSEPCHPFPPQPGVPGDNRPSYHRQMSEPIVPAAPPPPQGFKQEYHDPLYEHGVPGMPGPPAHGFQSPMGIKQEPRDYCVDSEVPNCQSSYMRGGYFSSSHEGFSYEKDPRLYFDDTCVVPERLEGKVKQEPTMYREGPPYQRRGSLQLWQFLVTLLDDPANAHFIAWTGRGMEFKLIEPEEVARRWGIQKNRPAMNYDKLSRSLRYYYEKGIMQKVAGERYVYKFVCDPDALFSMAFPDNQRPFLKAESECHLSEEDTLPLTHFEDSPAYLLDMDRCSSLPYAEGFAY
Sequence of ETV1 (P50549 whole entry): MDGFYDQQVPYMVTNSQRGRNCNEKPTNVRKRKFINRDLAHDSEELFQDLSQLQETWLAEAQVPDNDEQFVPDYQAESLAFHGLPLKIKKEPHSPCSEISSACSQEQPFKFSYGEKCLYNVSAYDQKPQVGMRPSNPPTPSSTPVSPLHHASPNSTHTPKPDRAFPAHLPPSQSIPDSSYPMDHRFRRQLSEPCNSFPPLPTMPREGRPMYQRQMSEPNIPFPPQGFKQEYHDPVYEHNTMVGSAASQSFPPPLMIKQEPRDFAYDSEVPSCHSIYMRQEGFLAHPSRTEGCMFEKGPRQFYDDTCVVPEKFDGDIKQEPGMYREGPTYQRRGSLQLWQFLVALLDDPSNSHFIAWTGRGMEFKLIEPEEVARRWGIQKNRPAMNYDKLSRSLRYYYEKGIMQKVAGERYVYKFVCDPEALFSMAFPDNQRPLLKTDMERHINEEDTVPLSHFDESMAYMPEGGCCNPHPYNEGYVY
Sequence of HSF1 (Q00613 whole entry): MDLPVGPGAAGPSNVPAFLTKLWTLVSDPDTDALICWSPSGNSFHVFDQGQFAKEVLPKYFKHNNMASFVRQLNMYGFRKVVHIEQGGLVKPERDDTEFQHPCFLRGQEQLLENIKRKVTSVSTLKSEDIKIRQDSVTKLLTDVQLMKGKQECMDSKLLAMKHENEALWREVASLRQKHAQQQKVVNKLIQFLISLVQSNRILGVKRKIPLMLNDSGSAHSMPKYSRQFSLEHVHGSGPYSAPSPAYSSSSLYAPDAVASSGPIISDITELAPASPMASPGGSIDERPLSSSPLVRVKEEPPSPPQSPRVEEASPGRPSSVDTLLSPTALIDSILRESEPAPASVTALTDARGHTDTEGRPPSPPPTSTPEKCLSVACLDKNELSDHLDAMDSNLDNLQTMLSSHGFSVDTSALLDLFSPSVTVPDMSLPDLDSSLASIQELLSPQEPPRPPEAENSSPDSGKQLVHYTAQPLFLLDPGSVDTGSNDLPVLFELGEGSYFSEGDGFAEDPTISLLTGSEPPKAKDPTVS
Sequence of CRX (O43186 whole entry): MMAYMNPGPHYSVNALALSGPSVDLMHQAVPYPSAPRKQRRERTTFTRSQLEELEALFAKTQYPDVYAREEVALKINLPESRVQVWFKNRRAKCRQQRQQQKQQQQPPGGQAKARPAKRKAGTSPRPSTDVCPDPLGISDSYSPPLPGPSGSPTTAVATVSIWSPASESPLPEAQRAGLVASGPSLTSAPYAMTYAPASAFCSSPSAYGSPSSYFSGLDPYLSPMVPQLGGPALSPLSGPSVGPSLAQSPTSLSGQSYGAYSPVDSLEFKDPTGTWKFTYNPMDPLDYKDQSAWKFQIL
Sequence of SPIB (Q01892 whole entry): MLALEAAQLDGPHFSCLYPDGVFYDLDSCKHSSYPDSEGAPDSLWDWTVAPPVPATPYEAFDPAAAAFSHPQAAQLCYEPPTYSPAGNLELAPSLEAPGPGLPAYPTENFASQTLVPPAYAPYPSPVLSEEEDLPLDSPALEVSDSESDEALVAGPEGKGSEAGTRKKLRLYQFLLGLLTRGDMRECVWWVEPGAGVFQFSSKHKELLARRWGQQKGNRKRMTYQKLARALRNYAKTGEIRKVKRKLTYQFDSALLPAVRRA
Sequence of ELF1 (P32519 whole entry): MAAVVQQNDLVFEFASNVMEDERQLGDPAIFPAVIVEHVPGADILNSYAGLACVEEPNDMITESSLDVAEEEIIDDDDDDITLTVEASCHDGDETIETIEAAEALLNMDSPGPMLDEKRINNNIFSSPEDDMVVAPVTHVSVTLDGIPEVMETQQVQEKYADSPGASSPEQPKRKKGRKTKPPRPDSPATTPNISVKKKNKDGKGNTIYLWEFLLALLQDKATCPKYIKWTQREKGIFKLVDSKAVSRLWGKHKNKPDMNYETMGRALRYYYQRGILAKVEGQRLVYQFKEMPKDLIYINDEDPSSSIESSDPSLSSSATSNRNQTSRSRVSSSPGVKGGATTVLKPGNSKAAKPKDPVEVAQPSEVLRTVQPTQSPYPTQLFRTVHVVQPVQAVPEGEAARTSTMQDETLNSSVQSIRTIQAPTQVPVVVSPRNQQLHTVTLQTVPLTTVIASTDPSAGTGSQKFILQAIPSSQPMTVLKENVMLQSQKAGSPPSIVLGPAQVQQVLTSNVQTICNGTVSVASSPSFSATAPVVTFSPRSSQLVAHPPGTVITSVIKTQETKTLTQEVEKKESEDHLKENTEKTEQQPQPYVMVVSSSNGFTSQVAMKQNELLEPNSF
Sequence of ELF4 (Q99607 whole entry): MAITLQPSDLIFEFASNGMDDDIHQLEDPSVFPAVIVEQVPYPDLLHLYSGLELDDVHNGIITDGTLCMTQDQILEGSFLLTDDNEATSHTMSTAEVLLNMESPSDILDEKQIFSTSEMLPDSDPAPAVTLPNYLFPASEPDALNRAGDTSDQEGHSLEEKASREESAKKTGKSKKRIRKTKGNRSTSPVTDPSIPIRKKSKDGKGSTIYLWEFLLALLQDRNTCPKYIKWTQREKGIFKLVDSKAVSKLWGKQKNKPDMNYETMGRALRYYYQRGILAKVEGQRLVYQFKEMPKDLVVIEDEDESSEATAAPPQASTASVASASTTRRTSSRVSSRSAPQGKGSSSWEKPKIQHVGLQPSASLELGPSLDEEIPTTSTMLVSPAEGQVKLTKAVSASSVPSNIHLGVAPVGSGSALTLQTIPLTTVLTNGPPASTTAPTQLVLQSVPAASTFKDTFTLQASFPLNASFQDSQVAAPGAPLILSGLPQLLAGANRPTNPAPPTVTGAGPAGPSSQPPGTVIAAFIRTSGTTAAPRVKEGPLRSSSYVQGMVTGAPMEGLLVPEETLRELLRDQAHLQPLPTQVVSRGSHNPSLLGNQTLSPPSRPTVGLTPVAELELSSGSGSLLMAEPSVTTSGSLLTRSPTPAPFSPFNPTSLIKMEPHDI

For the sequence TTTATT, the binding signal with FLI1 was 1.36 fold enrichment (6-mer frequency, TF over GST control); in the experiment with ELK1, 1.25 fold enrichment (6-mer frequency, TF over GST control); in the experiment with GABPA, 1.24 fold enrichment (6-mer frequency, TF over GST control); in the experiment with ERG it was 1.26 fold enrichment (6-mer frequency, TF over GST control); with ELF1, 1.19 fold enrichment (6-mer frequency, TF over GST control); with EHF, 1.31 fold enrichment (6-mer frequency, TF over GST control). In addition, the binding signal is 1.25 fold enrichment (6-mer frequency, TF over GST control) with SPI1; 1.32 fold enrichment (6-mer frequency, TF over GST control) with SPIB; 1.31 fold enrichment (6-mer frequency, TF over GST control) with ELK3; 1.29 fold enrichment (6-mer frequency, TF over GST control) with FEV; 1.29 fold enrichment (6-mer frequency, TF over GST control) with ETV5; 1.46 fold enrichment (6-mer frequency, TF over GST control) with HSF1. Also, the binding signal is 1.25 fold enrichment (6-mer frequency, TF over GST control) with SPIC; 1.3 fold enrichment (6-mer frequency, TF over GST control) with ELF4; 1.27 fold enrichment (6-mer frequency, TF over GST control) in the experiment with ELK4; 1.29 fold enrichment (6-mer frequency, TF over GST control) with ETV2; 1.29 fold enrichment (6-mer frequency, TF over GST control) with ELF3; 1.93 fold enrichment (6-mer frequency, TF over GST control) in the experiment with CRX. Besides, the binding signal in the experiment with ETV1 is 1.27 fold enrichment (6-mer frequency, TF over GST control).
